Laboratory results from PubChem BioAssay (NCI).
This is part of a sample that, as a whole, favours compounds with a hit. Of some 79,000 tested, about 15% had one in any assay. Rule as the data show it: active = growth inhibition above about 70%; inactive = the rest.

Assays:
[1] = NCI Yeast Anticancer Drug Screen. Data for the rad50 strain (AID 155);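 also: 0% = growth of vehicle-only cultures of the same strain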; details: S. cerevisiae rad50 strain growth inhibition; at 50.0 µM; stronger effect = higher value
Method in brief: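 Growth of the mutant yeast was measured after compound exposure and referenced to vehicle-treated cultures.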

[2] = NCI Yeast Anticancer Drug Screen. Data for the mec2-1 strain (AID 157); details: S. cerevisiae mec2-1 strain, at 50.0 µM, stronger effect = higher value
Method in brief: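 mec2-1 yeast strain, carrying an alteration in DNA damage repair or cell cycle control, was exposed to compounds; growth inhibition was measured relative to vehicle-treated controls.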

[3] = NCI Yeast Anticancer Drug Screen. Data for the sgs1 mgt1 strain (AID 161);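 also: 0% = growth of cultures given vehicle only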; details: S. cerevisiae sgs1 mgt1 strain, at 50.0 µM, stronger effect = higher value
Method in brief: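 Growth of a repair-deficient yeast mutant was monitored after compound treatment and expressed as inhibition relative to vehicle-treated cultures.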

[4] = NCI Yeast Anticancer Drug Screen. Data for the cln2 rad14 strain (AID 165);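 also: 0% = growth equal to vehicle treated cultures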; details: S. cerevisiae cln2 rad14 strain, at 50.0 µM, stronger effect = higher value
Method in brief: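 Yeast carrying cln2 and rad14 alterations (cell cycle control and DNA damage repair) were exposed to compounds. Growth inhibition was measured against vehicle-treated controls.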

[5] = NCI Yeast Anticancer Drug Screen. Data for the bub3 strain (AID 167); details: S. cerevisiae bub3 mutant strain, at 50.0 µM, stronger effect = higher value
Method in brief: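 Whole-cell yeast assay. The mutant strain was incubated with compounds, and growth inhibition was determined by comparison with vehicle-treated cells.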

[6] = NCI Yeast Anticancer Drug Screen. Data for the mlh1 rad18 strain (AID 175); details: S. cerevisiae mlh1 rad18 strain growth inhibition; at 50.0 µM; stronger effect = higher value
Method in brief: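 Growth inhibition of the yeast strain was measured after compound exposure and expressed relative to vehicle-treated controls. The strain carries defined defects in DNA damage repair.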

Measured: growth inhibition

CCOc1ccc(C2Oc3c(cccc3OC)C=C2[N+](=O)[O-])cc1OCC (stereo not drawn)
inactive: [1] 38.8% | [2] 38.9% | [3] 32.5% | [4] 11.4% | [5] 42.2% | [6] 5.7%

COC(=O)C1CC2CC1C1C2SC(F)(F)C1(F)F (stereo not drawn)
inactive: [1] 0.2% | [2] -1.7% | [3] 6.4% | [4] 7.8% | [5] -5% | [6] 17.1%

CC(C#N)NC(=O)NC(C)C(N)=O (stereo not drawn)
inactive: [1] 3.85% | [2] 6.3% | [3] -5% | [4] -48.3% | [5] 8.2% | [6] -27.7%

CCCCC(CC)CO (stereo not drawn)
inactive: [1] -12.4% | [2] -25% | [3] -32.7% | [4] -108% | [5] -16.5% | [6] -20.3%

COc1cc(N2C(=O)CSC2=S)cc(OC)c1OC
inactive: [1] 21.3% | [2] 12.3% | [3] 61.8% | [4] 25.4% | [5] 33.8% | [6] 23.4%

Cc1ncc([N+](=O)[O-])n1Cc1nncs1
inactive: [1] -9.35% | [2] -11.4% | [3] -7.95% | [4] -31.9% | [5] -19.3% | [6] -14.2%

CN(c1ccccc1)S(=O)(=O)c1cccc([N+](=O)[O-])c1
inactive: [1] -25.3% | [2] -44.5% | [3] 0% | [4] -9.5% | [5] 24.3% | [6] -1.55%

CCCCOC(OCCCC)C(C)(C)CN(C)C
inactive: [1] 14.9% | [2] 13.2% | [3] 13.4% | [4] 17.9% | [5] 7.15% | [6] 19.1%

O=C1c2c(-c3ccccc3)ccc(-c3ccccc3)c2C2(O)OC1(O)c1c(-c3ccccc3)ccc(-c3ccccc3)c1C2=O
inactive: [1] 5.65% | [2] 4.95% | [3] 9.1% | [4] -6.9% | [5] 6.4% | [6] -13.9%

O=C(N/N=C/c1ccc(Cl)c([N+](=O)[O-])c1)C(O)(c1ccccc1)c1ccccc1
inactive: [1] 10.2% | [2] -2.7% | [3] 12.4% | [4] -4.45% | [5] -1% | [6] -19.1%

Cn1c2ccccc2c2[nH]c3ccccc3c(=O)c21
inactive: [1] 54.5% | [2] 16.4% | [3] -15.1% | [4] -8.95% | [5] -11.4% | [6] 28.6%

CCCn1c(=O)n(C)c(=O)c2c1ncn2C
inactive: [1] -5.15% | [2] -2.25% | [3] 13.2% | [4] -28.1% | [5] 4.1% | [6] 13.5%

CN(C)CCCN1CCC2(CCC(C(C)(C)C)CC2)CC1
inactive: [1] 40% | [2] -16.1% | [3] -0.3% | [4] -19.1% | [5] -31.2% | [6] 49.8%

N/N=C1/C(=O)N(c2ccc(S(N)(=O)=O)cc2)C(=O)C1C(=O)Nc1ccc(S(N)(=O)=O)cc1 (stereo not drawn)
inactive: [1] -4% | [2] 15.6% | [3] -0.9% | [4] 30.6% | [5] 0.25% | [6] 12.1%

NNC(=O)C(=O)NN=C(C(Cl)(Cl)CO)C(Cl)(Cl)CO
inactive: [1] 18.9% | [2] -0.65% | [3] 15.1% | [4] 14.1% | [5] 22.3% | [6] 20.4%

CC(C)C(N)=O
inactive: [1] 5.1% | [2] -0.1% | [3] -7.15% | [4] -3% | [5] 12.1% | [6] -9.25%

O=C(CCl)OCc1ccc(Cl)cc1
inactive: [1] 4.5% | [2] 2.55% | [3] -3.75% | [4] -27.8% | [5] 1.25% | [6] -9.45%

COC(=O)Cc1c(C(=O)OC)c(O)cc(O)c1C(=O)OC
inactive: [1] 5.85% | [2] 5.25% | [3] -10.2% | [4] -14.4% | [5] 12.3% | [6] -5.85%

O=c1[nH]nc(SCc2ccccc2)c2nncn12
inactive: [1] 2.45% | [2] 3.1% | [3] 6.35% | [4] 23.4% | [5] 6.55% | [6] 20.1%

CCOC(=O)NC(=O)c1cn(CCN2CCN(c3ncnc4nc[nH]c34)CC2)c(=O)[nH]c1=O
inactive: [1] 18.9% | [2] 16.6% | [3] 14.4% | [4] 12.7% | [5] -4.3% | [6] 23.1%

c1ccc(COc2ccc3c(c2)CN(Cc2ccccc2)CO3)cc1
inactive: [1] -21.1% | [2] -28.9% | [3] 33.6% | [4] -18.6% | [5] 62.2% | [6] -9.1%

COC1=C(O)C(=O)N(C)C(=O)C1
inactive: [1] 20.4% | [2] 9.35% | [3] 29.2% | [4] 0.75% | [5] -14.7% | [6] 10.8%

Nc1cc(=S)nc(N)[nH]1
inactive: [1] 20.2% | [2] -6.75% | [3] 22.4% | [4] 9.55% | [5] 20.6% | [6] 28.9%

CC(C)=C/C(CC(O)(C(F)(F)F)C(F)(F)F)=N\O
inactive: [1] -17.2% | [2] 4.45% | [3] -6.5% | [4] 18.4% | [5] -15.8% | [6] -13.3%

COc1cc(CCC(=O)NS(=O)(=O)c2ccccc2)cc(OC)c1OC
inactive: [1] 4.2% | [2] 1.9% | [3] -6.75% | [4] -2.85% | [5] -3.85% | [6] 10.2%

OC[C@@H]1C2CCC([C@@H]1CO)C2(Cc1ccccc1)Cc1ccccc1
inactive: [1] 5.9% | [2] 26.9% | [3] 9.45% | [4] -73% | [5] 4.95% | [6] -11.2%

COc1ccc(C(=O)/C=C/C(C)=C/C=N/N(C)c2ccccc2)cc1
inactive: [1] 14% | [2] 18.4% | [3] -0.5% | [4] -39.9% | [5] 17.1% | [6] 17.8%

C[N+](C)(C)C12CCC(CC1)C1([N+](C)(C)C)CCC2CC1
inactive: [1] 4.2% | [2] 21.4% | [3] 17.2% | [4] -10.2% | [5] 4.45% | [6] 22.1%

CC(C)(C)C(N)=O
inactive: [1] 2.4% | [2] -1.25% | [3] 4.35% | [4] -3.9% | [5] -7.25% | [6] -1.25%

N#CC(C(N)=O)C(CC(=O)c1ccccc1)c1ccccc1 (stereo not drawn)
inactive: [1] -7.65% | [2] -3.1% | [3] 13.3% | [4] 15.9% | [5] 19.2% | [6] -2.05%

COCc1ccnn1-c1ccccc1C
inactive: [1] -5.85% | [2] 13.5% | [3] 9.3% | [4] -8.45% | [5] 5.2% | [6] -6.05%

Cc1ccc(O)c(C(C)C)c1
inactive: [1] -26.4% | [2] -48.8% | [3] -34.4% | [4] -16.1% | [5] -40.2% | [6] -8.6%

C=C(c1ccc(OC)cc1)c1cc(C(C)(C)C)c(O)c(C(C)(C)C)c1
inactive: [1] -4.45% | [2] -1.75% | [3] -17.9% | [4] 51.8% | [5] -4.65% | [6] 0.35%

CCN(CC)CCC(=O)c1ccc(C)cc1
inactive: [1] -37.4% | [2] -46.8% | [3] -26.1% | [4] 11.2% | [5] 0.5% | [6] -23.1%

CCOP(=O)(OCC)OC1CC(n2cc(C)c(=O)n(C)c2=O)OC1CO[Si](C)(C)C(C)(C)C (stereo not drawn)
inactive: [1] 19.1% | [2] 1.5% | [3] 25.9% | [4] 17.6% | [5] 20.9% | [6] -12.7%

O=C(CC(O)(C(F)(F)F)C(F)(F)F)C(CCCl)C(O)(C(F)(F)F)C(F)(F)F (stereo not drawn)
inactive: [1] 17.6% | [2] 18.9% | [3] 41.6% | [4] 21.4% | [5] 8.05% | [6] 38.8%

CC1=C(C(=O)Nc2c(C)cccc2C)C(c2ccccc2Cl)C(C(=O)Nc2c(C)cccc2C)=C(C)N1
inactive: [1] -39.4% | [2] -6.4% | [3] -27.4% | [4] -20.9% | [5] -13.8% | [6] -11.7%

CSC1NN=C(CCC(=O)Nc2ccc(C)cc2)O1 (stereo not drawn)
inactive: [1] -37.7% | [2] 5.25% | [3] 13% | [4] -21.1% | [5] -3.8% | [6] 12.9%
